RMI-FANCM inh – inhibitors of human RMI core complex binding to FANCM MM2; FP signal (polarization) at 33 µM; AID 1159607; 0.58% of 70,000 active; Fluorescence polarization, RMI core complex with F-MM2 peptide; hits give low values; in the data active = FP signal below about 40
An asterisk follows results filed as active; ! = repeats disagree. Only a selection was taken, and hits are over-represented in it overall.

For C=CC(=O)Oc1ccc(N2C(=O)c3cccc([N+](=O)[O-])c3C2=O)cc1 the results were RMI-FANCM inh 58.
For O=c1[nH]c2c(s1)C1c3ccccc3OCC1CS2 (stereo not given) the results were RMI-FANCM inh -9.
`COc1ccccc1-c1nnc(Nc2nc3ccc(F)cc3s2)o1` gave RMI-FANCM inh 29*.
`COc1cccc(OC)c1C(=O)N[C@@H]1C(=O)N2[C@@H]1SC(C)(C)[C@@H]2C(=O)O` gave RMI-FANCM inh 67.
CC1(C)SC2C(NC(=O)C(N)c3ccccc3)C(=O)N2C1C(=O)O (stereo not given) was read as RMI-FANCM inh 60.
For Cc1c2c(n3c(nc4ccccc43)c1C#N)N(C(C)c1ccccc1)CC2 (stereo not given) the results were RMI-FANCM inh 79.
Screening N/C(Cc1cccc2ccccc12)=N/OC(=O)c1ccc(Cl)cc1 returned RMI-FANCM inh 53.
For O=C(Nc1ccc(SCc2cccnc2)nn1)C1CC1 the results were RMI-FANCM inh 66.
Screening COc1cccc(C(=O)Nc2cc(-c3ccco3)nn2-c2nc(C)c(C)c(=O)[nH]2)c1OC returned RMI-FANCM inh 56.
Screening O=S(=O)(c1ccc(Cl)s1)N1CCC(c2nnc(-c3ccco3)o2)CC1 returned RMI-FANCM inh 62.
For CC(C)Cc1nc(SCC(=O)N2CCC(Cc3ccccc3)CC2)c2c(=O)n(C)c(=O)n(C)c2n1 the results were RMI-FANCM inh 60.
Screening Cc1ccc2nc(C)c(NC(=O)Cc3cccs3)c(=O)n2c1 returned RMI-FANCM inh 28*.
O=C(CSc1ccc([N+](=O)[O-])cc1[N+](=O)[O-])Nc1cccc(C(F)(F)F)c1 was read as RMI-FANCM inh 14*.
For CCOC(=O)N1CCN(C(=O)CSc2nc(=O)n3ccc(C)cc3n2)CC1 the results were RMI-FANCM inh 29*.
`O=C(O)c1cc(O)c2c(c1)C(=O)c1cc(O)cc(O)c1C2=O` gave RMI-FANCM inh 57.
COC(=O)c1sc2ccccc2c1NC(=O)c1cc(Cl)sc1Cl was read as RMI-FANCM inh 30*.
`Cc1ccc(OCCCC(=O)NCC(C)C)c(C)c1` gave RMI-FANCM inh 66.
For COc1ccc(C)cc1S(=O)(=O)N1CCN(c2ccc(-c3ccncc3)nn2)CC1 the results were RMI-FANCM inh 67.
For N#C/C(=C\c1c[nH]c2ccccc12)C(=O)Nc1cccc(C(F)(F)F)c1 the results were RMI-FANCM inh 104.
Screening O=C(Cc1cc(=O)[nH]c(SCc2cccc(Cl)c2)n1)NCc1ccc2c(c1)OCO2 returned RMI-FANCM inh 58.
For NC(=O)C1Cc2ccccc2N1C(=O)CCCN1C(=O)c2ccccc2C1=O (stereo not given) the results were RMI-FANCM inh 51.
For O=C(NC(=S)Nc1ccc(-c2nc3ccccc3o2)cc1)c1cccs1 the results were RMI-FANCM inh 85.
Screening O=C(Nc1cccc(C(F)(F)F)c1)OCCSc1ccc([N+](=O)[O-])c2nonc12 returned RMI-FANCM inh 7*.
Screening Cc1ccc(C)c(S(=O)(=O)C(C#N)c2nc3ccccc3nc2N2CCCC2)c1 (stereo not given) returned RMI-FANCM inh 5*.
`O=C(NCCS(=O)(=O)NCCC1=CCCCC1)c1ccccc1` gave RMI-FANCM inh 53.
`O=C(c1ccccc1)c1ccc2c3c(cccc13)CC2` gave RMI-FANCM inh 62.
Screening Cc1ccc(OCC(=O)Nc2cc(-c3ccco3)nn2-c2nc(C)c(C)c(=O)[nH]2)cc1 returned RMI-FANCM inh 42.
COc1cn(CC(=O)Nc2cccc3ccccc23)c(CN2CCN(c3ccc(F)cc3)CC2)cc1=O was read as RMI-FANCM inh 35*.
`COc1ccccc1Oc1cn[nH]c1-c1ccc(O)cc1O` gave RMI-FANCM inh 57.
Screening CC(C)=CCSc1nnc2c(n1)[nH]c1ccccc12 returned RMI-FANCM inh 64.
`Cc1nn(S(=O)(=O)c2ccc(Cl)s2)c(C)c1[N+](=O)[O-]` gave RMI-FANCM inh 58.
Screening Cc1onc(-c2ccccc2)c1C(=O)NNC(=O)C1CC1 returned RMI-FANCM inh 61.
CCOC(=O)c1c(NC(=O)c2ccc(N3CCN(CC)CC3)c([N+](=O)[O-])c2)sc2c1CCCC2 was read as RMI-FANCM inh 57.
COc1ccc(Nc2nc3ccccc3nc2NS(=O)(=O)c2ccc(NC(C)=O)cc2)cc1 was read as RMI-FANCM inh 7*!.
For CCCN1CCCc2cc(CCNC(=O)COc3ccc(F)cc3)ccc21 the results were RMI-FANCM inh 69.
For C=CCn1c(SCC(=O)c2cc(C)n(-c3ccc(C)c(C)c3)c2C)nc2scc(-c3ccc(F)cc3)c2c1=O the results were RMI-FANCM inh 86.
`CCOC(=O)c1nn(-c2ccc(F)cc2)c(=O)cc1NCCc1c[nH]c2ccccc12` gave RMI-FANCM inh 55.
Screening O=C(COc1ccc(S(=O)(=O)Nc2ccccc2)cc1Cl)c1ccccc1 returned RMI-FANCM inh 57.
COc1ccc(-c2c3c(nc4sc(C(=O)c5ccc6c(c5)OCCO6)c(N)c24)CC(C)(C)CC3=O)cc1 was read as RMI-FANCM inh -6*.
For Cc1[nH]c2ccccc2c1C(c1ccc(OC(F)F)cc1)c1c(C)[nH]c2ccccc12 the results were RMI-FANCM inh 36.
O=C(CCS(=O)(=O)c1ccc(Cl)cc1)Nc1nnc(-c2ccc(F)cc2)o1 was read as RMI-FANCM inh 34*.
O=C(COc1ccccc1)NCCCN1CCOC(c2ccccc2)C1 (stereo not given) was read as RMI-FANCM inh 72.
COc1cc(Br)cc(C=Nc2ccccc2O)c1O was read as RMI-FANCM inh 56.
Screening CCOC(=O)C1=C(N)CC(C(=O)OCC)=C(N)C1 returned RMI-FANCM inh 16*.
`N#C/C(=N/Nc1ccccc1Cl)S(=O)(=O)c1ccc(Cl)cc1` gave RMI-FANCM inh 44.
COc1ccc(CC(=O)Nc2ccc3c(c2)CN(C(=O)c2ccco2)CC3)cc1OC was read as RMI-FANCM inh 66.
`COc1cccc(C(=O)N2CCN(c3ccc(-c4cccs4)nn3)CC2)c1OC` gave RMI-FANCM inh 70.
CCOC(=O)C(=O)Nc1c(C)nc2ccc(C)cn2c1=O was read as RMI-FANCM inh 55.
`COc1ccc2[nH]c(C(=O)NC3CCN(Cc4ccccc4)CC3)cc2c1` gave RMI-FANCM inh 56.
For O=C(Nc1c(F)cccc1F)N1CCn2cccc2C1c1cccnc1 (stereo not given) the results were RMI-FANCM inh 53.
`COc1cc(C)c(C)cc1S(=O)(=O)NCC(c1ccsc1)N1CCc2ccccc2C1` (stereo not given) gave RMI-FANCM inh 78.
Screening O=C1OC(=O)c2c(Oc3ccccc3)cc3c4c(c(Oc5ccccc5)cc1c24)C(=O)OC3=O returned RMI-FANCM inh 30*.
Screening O=C1c2ccc(O)c(O)c2C(=O)c2c(O)ccc(O)c21 returned RMI-FANCM inh 43.
`c1cn2c(n1)NCC2` gave RMI-FANCM inh -22*.
For O=C(NC(=O)N1CCN(c2ccc(F)cc2)CC1)c1ccccc1 the results were RMI-FANCM inh 61.
Screening O=c1c(/C=c2\sc3nc4ccccc4n3c2=O)coc2ccccc12 returned RMI-FANCM inh -39.
`COc1ccc(NC(=O)CN2CCC(C(=O)Nc3ccc4c(c3)OCCO4)CC2)c(OC)c1` gave RMI-FANCM inh 63.
For CCC(=O)NCCOc1ccc2nnc(-c3ccccc3)n2n1 the results were RMI-FANCM inh 68.
For COc1ccc(CC(=O)Nc2cc(C)nc3c(C)cc(C)cc23)cc1OC the results were RMI-FANCM inh 172.
`NC[C@H]1O[C@H](OC2[C@@H](N)C[C@@H](N)[C@H](O)[C@H]2O[C@@H]2O[C@H](CO)[C@@H](O)[C@H]2O)[C@H](N)[C@@H](O)[C@@H]1O` (stereo not given in full) gave RMI-FANCM inh 49.
`C=CCn1c(SCC(=O)Nc2sc3c(c2C(=O)OC)CCC3)nc2scc(-c3ccc(C)o3)c2c1=O` gave RMI-FANCM inh 69.
`N#Cc1c(N)nc2c(c1-c1ccc(Cl)cc1)CCCC2` gave RMI-FANCM inh 54.

Screens from PubChem.
